Laboratory results taken from PubChem BioAssay (EPA / NIEHS).
Records with an inconclusive call do not appear. Activity calls are given as the source filed them. The calls were made as follows: active = hit-call score of the fitted dose curve at least 0.9, where 1 is the maximum; inconclusive = response in the unintended direction; inactive = score below 0.9.

How the values were obtained:
[1] = biological target: Estrogen receptor (Homo sapiens) (UniProt P03372); assay: OT_ER_ERaERa_0480: Odyssey Thera (OT) 8-hour HEK293T Protein-Complementation Assay for Estrogen Receptor-alpha/-alpha Homodimer (AID 2283351);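 also: rise in fluorescence from reassembled reporter fragments on ERα LBD homodimer in nucleus or whole cell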
Outline: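 Binding reporter in which dimerisation of ERα LBD (aa 310-547) fusions reconstitutes a fluorescent reporter in HEK293T cells. Compounds incubated 8 h; mean fluorescence intensity increase versus DMSO scored.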

[2] = biological target: T1, Estrogen receptor (Homo sapiens) + Estrogen receptor beta (Homo sapiens) (UniProt P03372+Q92731); assay: OT_ER_ERaERb_0480: Odyssey Thera (OT) 8-hour HEK293T Protein-Complementation Assay for Estrogen Receptor-alpha/-beta Heterodimer (AID 2283352)
Outline: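 Human HEK293T cells were treated for 8 hours and receptor heterodimerisation was detected through reconstitution of a fluorescent reporter split between ER-alpha and ER-beta ligand-binding domains. Activity was analysed as gain of signal against DMSO.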

[3] = biological target: T1, Estrogen receptor (Homo sapiens) + Estrogen receptor beta (Homo sapiens); assay: OT_ER_ERaERb_1440: Odyssey Thera (OT) 24-hour HEK293T Protein-Complementation Assay for Estrogen Receptor-alpha/-beta Homodimer (AID 2283356);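 also: heteromer of ER alpha and ER beta binding domains; hits raise reporter fluorescence and both agonists and antagonists give an increase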
Outline: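 24 h exposure; HEK293T PCA cells with ERα/ERβ LBD fragments; signal rise in nuclear or whole-cell fluorescence over vehicle.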

[4] = biological target: Estrogen receptor beta (Homo sapiens) (UniProt Q92731); assay: OT_ER_ERbERb_0480: Odyssey Thera (OT) 8-hour HEK293T Protein-Complementation Assay for Estrogen Receptor-beta/-beta Homodimer (AID 2283357);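 also: active means signal gain over DMSO baseline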
Outline: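 Fluorescence intensity, nuclear for agonists and nuclear plus cytoplasmic for antagonists, was quantified by laser scanning cytometry versus vehicle after 8 h treatment. The cells were HEK293T stably carrying ER beta LBD fragment-complementation partners.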

[5] = biological target: Androgen Receptor/SRC-1 Co-activator, AR (gene 367) (UniProt P10275); assay: OT_AR_ARSRC1_0960: Odyssey Thera (OT) 16-hour HEK293T Protein-Complementation Assay for Androgen Receptor/SRC-1 Co-activator (AID 2283353);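 also: actives raise the signal above DMSO so potency reflects increased AR and SRC-1 complex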
Outline: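 Interaction of AR with SRC-1 was followed by YFP fragment complementation in HEK293T cells after 16 h of dosing. Gain of nuclear-over-cytoplasmic 488 nm fluorescence against DMSO controls defined activity.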

[6] = biological target: Androgen Receptor/SRC-1 Co-activator, AR (gene 367) (UniProt P10275); assay: OT_AR_ARSRC1_0480: Odyssey Thera (OT) 8-hour HEK293T Protein-Complementation Assay for Androgen Receptor/SRC-1 Co-activator (AID 2283354);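 also: hits raise the complementation signal above DMSO so AC50 marks enhancers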
Outline: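 HEK293T cells stably expressing AR and SRC-1 fused to Venus YFP fragments, imaged 8 h after dosing. Complementation fluorescence scored as nuclear/cytoplasmic ratio at 488 nm in at least 400 cells per image; gain fitted versus DMSO.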

[7] = biological target: human Peroxisome Proliferator-activated Receptor alpha (PPARa), PPARA (gene 5465) (UniProt Q07869); assay: NVS_NR_hPPARa: NovaScreen (NVS) Nuclear Receptor Binding Assay for human Peroxisome Proliferator-activated Receptor alpha (PPARa) (AID 2283359);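 also: activity means loss of TR-FRET signal versus DMSO baseline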
Outline: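 Cell-free TR-FRET binding assay with extracted PPARα protein, read 1 h after dosing. Primary screen in duplicate at 25 uM, with actives retested in concentration series. Loss of signal versus DMSO.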

[8] = biological target: Retinoic acid receptor alpha (Homo sapiens) (UniProt P10276); assay: NVS_NR_hRAR_Antagonist: NovaScreen (NVS) Nuclear Receptor Binding Assay for human Retinoic Acid Alpha Receptor Antagonism (RAR) (AID 2283358)
Outline: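 Cell-free TR-FRET binding assay with extracted human RARalpha in antagonist mode, read 2 h after dosing. Loss of signal was fitted relative to DMSO; the primary screen used 25 uM in duplicate, with concentration series on follow-up.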

Measured: AC50

Sequence of Androgen Receptor/SRC-1 Co-activator, AR (gene 367) (P10275 whole entry, looked up, the tested form may be a part): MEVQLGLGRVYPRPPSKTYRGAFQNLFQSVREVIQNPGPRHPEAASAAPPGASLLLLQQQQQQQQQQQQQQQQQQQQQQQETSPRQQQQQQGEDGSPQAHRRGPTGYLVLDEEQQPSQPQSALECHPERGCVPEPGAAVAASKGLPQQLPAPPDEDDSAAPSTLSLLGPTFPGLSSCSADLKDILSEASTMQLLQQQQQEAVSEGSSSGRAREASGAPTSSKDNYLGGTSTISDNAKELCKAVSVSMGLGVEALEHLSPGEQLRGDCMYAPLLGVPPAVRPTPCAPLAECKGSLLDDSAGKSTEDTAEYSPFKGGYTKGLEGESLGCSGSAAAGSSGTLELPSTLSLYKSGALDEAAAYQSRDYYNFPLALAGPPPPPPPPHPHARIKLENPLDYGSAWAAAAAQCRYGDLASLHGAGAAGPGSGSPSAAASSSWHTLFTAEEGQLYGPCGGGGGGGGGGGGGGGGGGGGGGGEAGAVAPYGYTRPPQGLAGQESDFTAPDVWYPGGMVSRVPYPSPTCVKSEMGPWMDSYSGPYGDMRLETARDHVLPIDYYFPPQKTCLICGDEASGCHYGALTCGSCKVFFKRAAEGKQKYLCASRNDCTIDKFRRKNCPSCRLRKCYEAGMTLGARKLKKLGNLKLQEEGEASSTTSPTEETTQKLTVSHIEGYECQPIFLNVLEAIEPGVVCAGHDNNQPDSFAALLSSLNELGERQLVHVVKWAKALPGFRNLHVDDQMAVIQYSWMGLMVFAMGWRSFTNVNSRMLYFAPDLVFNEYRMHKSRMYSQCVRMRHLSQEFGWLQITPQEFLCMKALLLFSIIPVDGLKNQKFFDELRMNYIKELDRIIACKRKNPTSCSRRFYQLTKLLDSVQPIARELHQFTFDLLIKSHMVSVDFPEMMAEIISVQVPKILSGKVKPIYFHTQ
T1 sequence (P03372 whole entry, looked up, the tested form may be a part): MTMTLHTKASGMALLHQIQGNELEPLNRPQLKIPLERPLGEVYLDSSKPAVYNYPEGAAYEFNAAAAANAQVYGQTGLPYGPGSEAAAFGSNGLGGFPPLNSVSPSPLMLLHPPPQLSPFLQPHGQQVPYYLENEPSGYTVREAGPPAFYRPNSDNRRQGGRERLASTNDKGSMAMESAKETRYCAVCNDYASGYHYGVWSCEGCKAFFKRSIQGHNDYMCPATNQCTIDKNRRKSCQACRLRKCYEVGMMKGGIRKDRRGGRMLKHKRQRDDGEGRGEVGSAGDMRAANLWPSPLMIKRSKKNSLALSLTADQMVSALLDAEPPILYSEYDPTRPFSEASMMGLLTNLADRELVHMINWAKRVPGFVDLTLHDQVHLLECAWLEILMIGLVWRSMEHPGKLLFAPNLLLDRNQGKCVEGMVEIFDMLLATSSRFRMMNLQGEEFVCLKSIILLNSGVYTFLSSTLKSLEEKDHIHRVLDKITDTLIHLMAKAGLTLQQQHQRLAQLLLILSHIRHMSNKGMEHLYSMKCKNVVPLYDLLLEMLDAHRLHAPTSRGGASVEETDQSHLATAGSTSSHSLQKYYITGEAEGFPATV
T1 sequence (Q92731 whole entry, looked up, the tested form may be a part): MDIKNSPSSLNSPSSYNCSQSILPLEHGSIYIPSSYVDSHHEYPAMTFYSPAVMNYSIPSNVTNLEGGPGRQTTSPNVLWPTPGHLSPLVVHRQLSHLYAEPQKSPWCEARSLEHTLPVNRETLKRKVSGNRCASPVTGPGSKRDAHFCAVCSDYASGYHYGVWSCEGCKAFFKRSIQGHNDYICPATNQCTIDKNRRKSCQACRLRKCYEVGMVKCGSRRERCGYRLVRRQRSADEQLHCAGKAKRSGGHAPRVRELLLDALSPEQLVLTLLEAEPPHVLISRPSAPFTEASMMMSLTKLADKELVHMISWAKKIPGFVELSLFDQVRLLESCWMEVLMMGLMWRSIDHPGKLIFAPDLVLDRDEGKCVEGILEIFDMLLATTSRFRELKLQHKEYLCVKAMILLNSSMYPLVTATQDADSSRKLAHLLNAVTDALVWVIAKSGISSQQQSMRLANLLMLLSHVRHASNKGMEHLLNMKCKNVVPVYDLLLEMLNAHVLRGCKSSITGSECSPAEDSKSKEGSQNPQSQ
Sequence of Estrogen receptor (Homo sapiens) (P03372 whole entry, looked up, the tested form may be a part): as the sequence (P03372 whole entry, looked up, the tested form may be a part) above
Sequence of Estrogen receptor beta (Homo sapiens) (Q92731 whole entry, looked up, the tested form may be a part): as the sequence (Q92731 whole entry, looked up, the tested form may be a part) above
Sequence of human Peroxisome Proliferator-activated Receptor alpha (PPARa), PPARA (gene 5465) (Q07869 whole entry, looked up): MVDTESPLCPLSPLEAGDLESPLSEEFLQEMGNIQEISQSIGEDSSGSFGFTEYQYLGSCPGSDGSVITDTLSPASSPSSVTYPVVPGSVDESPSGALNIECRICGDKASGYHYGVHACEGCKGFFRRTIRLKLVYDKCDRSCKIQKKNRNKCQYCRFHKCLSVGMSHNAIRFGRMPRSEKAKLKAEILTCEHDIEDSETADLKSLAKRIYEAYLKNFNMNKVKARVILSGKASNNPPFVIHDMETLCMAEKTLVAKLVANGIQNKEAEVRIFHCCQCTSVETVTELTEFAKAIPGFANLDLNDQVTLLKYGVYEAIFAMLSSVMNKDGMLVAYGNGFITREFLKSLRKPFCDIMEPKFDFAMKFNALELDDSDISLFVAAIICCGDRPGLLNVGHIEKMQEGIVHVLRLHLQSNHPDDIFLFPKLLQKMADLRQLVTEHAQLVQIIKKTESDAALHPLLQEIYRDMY
Sequence of Retinoic acid receptor alpha (Homo sapiens) (P10276 whole entry, looked up): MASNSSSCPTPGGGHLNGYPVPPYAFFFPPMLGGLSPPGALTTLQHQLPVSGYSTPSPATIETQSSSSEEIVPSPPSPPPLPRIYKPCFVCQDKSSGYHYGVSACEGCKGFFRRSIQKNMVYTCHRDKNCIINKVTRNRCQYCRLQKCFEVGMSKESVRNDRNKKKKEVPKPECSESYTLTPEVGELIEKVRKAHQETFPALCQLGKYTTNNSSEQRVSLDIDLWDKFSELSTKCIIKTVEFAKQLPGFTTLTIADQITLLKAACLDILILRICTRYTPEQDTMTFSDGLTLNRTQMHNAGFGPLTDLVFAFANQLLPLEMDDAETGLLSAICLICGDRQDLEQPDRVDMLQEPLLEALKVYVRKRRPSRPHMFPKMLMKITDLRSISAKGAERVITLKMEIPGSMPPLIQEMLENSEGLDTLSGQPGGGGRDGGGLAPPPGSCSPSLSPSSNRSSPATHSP

Cc1cc(Cl)ccc1OC(C)C(=O)O (stereo not drawn)
inactive: [1] | [2] | [3] | [4]

O=CCCl
inactive: [1] | [2] | [3] | [4]

CCCCCCCCCCCCN(C)C
active: [3] 73.9 µM | [4] 76.5 µM
inactive: [1] | [2]

CNC(=O)O/N=C/C(C)(C)S(C)(=O)=O
inactive: [1] | [2] | [5] | [3] | [4]

CC(C)=CC1C(C(=O)OCc2cccc(Oc3ccccc3)c2)C1(C)C (stereo not drawn)
inactive: [1] | [2] | [3] | [4]

O=C(O)COc1ccc(Cl)cc1
inactive: [1] | [2] | [3]

O=S1OC[C@@H]2[C@H](CO1)[C@]1(Cl)C(Cl)=C(Cl)[C@@]2(Cl)C1(Cl)Cl (stereo partly drawn)
inactive: [1] | [5] | [6]

O=C1c2ccccc2C(=O)C1C(=O)C(c1ccccc1)c1ccc(Cl)cc1 (stereo not drawn)
inactive: [1] | [5] | [7]
active: [6] 30 µM

CCOc1ccc(N)cc1
inactive: [1] | [2] | [3] | [4]

CCC[CH2][Sn]([Cl])([Cl])[CH2]CCC
active: [7] 12 µM
not listed: [5] | [6]
inactive: all other assays above

CC(=Cc1ccccc1)[N+](=O)[O-]
inactive: [1] | [2] | [3] | [4]
active: [5] 16.7 µM | [6] 18 µM

CCN(CCO)CCO
inactive: [1] | [2] | [3]

CC(O)(CS(=O)(=O)c1ccc(F)cc1)C(=O)Nc1ccc(C#N)c(C(F)(F)F)c1 (stereo not drawn)
active: [3] 5.63 µM
inactive: [1] | [2] | [4]

Oc1c(Br)cc(Br)cc1Br
inactive: [1] | [2] | [3] | [4]
